Laboratory results taken from the supplement of paper PMC6555819.

Assays:
Experiment in all cases: PBM binding z-score (relative to random genomic background probes); higher = stronger binding; sequences stand for … in GC…GCGATTGACAGCGTAGAATGAAGG
[1] = tested on: PPARg:RXRa DBDmut IVT, anti-RXR (DBD mutation: RXRa K156A/R161A, NR concentration 270 nM, RXRa partner concentration 90 nM)
Outline: (§1)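 On custom Agilent 4×180K arrays, double-stranded probes with 34-nt variable regions carried direct-repeat seeds, single-nucleotide variants, half-site ablations or random human genomic background. Ligand-free nuclear receptor dimers were applied for 1 h, and binding was read with antibodies against each partner (one per run). Binding z-scores come from regression-normalized fluorescence, with the random background probes as reference.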

[2] = tested on: PPARg:RXRa IVT, anti-PPARg (NR concentration 270 nM, RXRa partner concentration 90 nM)
Outline: as §1

[3] = tested on: PPARg DBDmut:RXRa IVT, anti-PPARg (DBD mutation: PPARg1 K132A/R137A, NR concentration 270 nM, RXRa partner concentration 90 nM)
Outline: as §1

[4] = tested on: PPARg DBDmut IVT, anti-PPARg (DBD mutation: PPARg1 K132A/R137A, NR concentration 270 nM)
Outline: as §1

[5] = tested on: PPARg homodimer (NR concentration 180 nM)
Outline: as §1

[6] = tested on: PXR:RXRa (NR concentration 270 nM, RXRa partner concentration 90 nM)
Outline: as §1

[7] = tested on: PXR homodimer (NR concentration 270 nM)
Outline: as §1

[8] = tested on: RARa:RXR (NR concentration 270 nM, RXRa partner concentration 90 nM)
Outline: as §1

[9] = tested on: RARa homodimer (NR concentration 270 nM)
Outline: as §1

[10] = tested on: RARb:RXRa (NR concentration 270 nM, RXRa partner concentration 90 nM)
Outline: as §1

[11] = tested on: RARb homodimer (NR concentration 270 nM)
Outline: as §1

[12] = tested on: RARg:RXRa (NR concentration 270 nM, RXRa partner concentration 90 nM)
Outline: as §1

[13] = tested on: RARg homodimer (NR concentration 270 nM)
Outline: as §1

[14] = tested on: RXRa DBDmut IVT, anti-RXR (DBD mutation: RXRa K156A/R161A, NR concentration 90 nM)
Outline: as §1

[15] = tested on: RXRa homodimer (NR concentration 180 nM)
Outline: as §1

[16] = tested on: THRa:RXRa (NR concentration 90 nM, RXRa partner concentration 90 nM)
Outline: as §1

[17] = tested on: THRa homodimer (NR concentration 90 nM)
Outline: as §1

[18] = tested on: VDR homodimer (NR concentration 270 nM)
Outline: as §1

Sequence | PBM binding z-score [1] | PBM binding z-score [2] | PBM binding z-score [3] | PBM binding z-score [4] | PBM binding z-score [5] | PBM binding z-score [6] | PBM binding z-score [7] | PBM binding z-score [8] | PBM binding z-score [9] | PBM binding z-score [10] | PBM binding z-score [11] | PBM binding z-score [12] | PBM binding z-score [13] | PBM binding z-score [14] | PBM binding z-score [15] | PBM binding z-score [16] | PBM binding z-score [17] | PBM binding z-score [18]
CCTTACGAGTCACGAGGTTATAGCACGACGAGCG | 0.274 | 0.318 | 0.557 | 0.13 | 1.26 | 1.25 | 0.811 | 1.79 | 1.56 | 0.971 | 1.11 | 1.27 | 1.04 | 0.554 | 1.8 | 1.9 | 1.19 | 1.26
CAGACTAGGTCACCGGAAGGTCAAAGTCCGCATG | 7.28 | 7.61 | 0.753 | 0.84 | 6.86 | 5.81 | 1.7 | 6.81 | 2.04 | 5.34 | 5.55 | 8.29 | 7.56 | 1.74 | 6.56 | 4.37 | 2.62 | 3.42
TAGCCTAGGGCATGGGCCAGTATACCACGCGAAC | -0.924 | 0.59 | -0.344 | -0.519 | -0.284 | -0.477 | -0.557 | 0.0195 | -0.519 | 1.33 | 0.79 | 0.484 | 0.834 | -1.24 | 0.135 | -0.0791 | 0.0268 | -0.21
ATCTCTAGGTAACCAAGTTGAGTGAATGCCGAAC | 3.51 | 2.64 | 0.787 | 1.26 | 0.031 | -0.00792 | 0.194 | 0.144 | 0.0193 | 0.243 | 0.229 | -0.0592 | 0.11 | 0.0229 | 0.0959 | 0.852 | 0.635 | 0.254
TCGGGTAGGTTAGGGGCATTCAGAATGGCGTCGA | 1.55 | 1.36 | 0.266 | 0.468 | 1.38 | 1.67 | 1.27 | 1.32 | 0.423 | 1.74 | 1.88 | 1.07 | 1 | 0.943 | 1.02 | 2.44 | 1.61 | 1.79
TAGCCTAGGTCATTAGGCCAGTATAGTACGCATC | 2.12 | 3.88 | 0.301 | -0.52 | 1.19 | 0.87 | -0.114 | 1.79 | 0.0486 | 3.24 | 2.93 | 3.47 | 3.8 | 1.54 | 2.1 | 2.4 | 0.34 | 0.922
AATACAGGGTCATCGTAGGCCAGCGTACGCACAG | 2.7 | 4.3 | 1.13 | 2.04 | 1.67 | 4.77 | 0.406 | 4.77 | 0.478 | 4.55 | 3.68 | 5.61 | 4.89 | 2.94 | 6.47 | 4.79 | 1.37 | 3.03
ATCTCTAGGTAAAAGCTCAGTGAATCCCGAGGAT | 2.43 | 1.66 | 0.208 | 0.808 | -0.0545 | -0.626 | -0.475 | -0.548 | 0.418 | -0.0301 | -0.335 | -0.0468 | 0.135 | -0.625 | -0.149 | 0.0962 | -0.296 | -0.497
TCATAAAGGTAAAGGTGAAAGTCGAACGATATGA | 2.88 | 3.1 | 1.14 | 0.528 | 1.69 | 1.3 | -0.127 | 2.37 | 0.551 | 2.66 | 1.86 | 2.14 | 2.08 | 1.06 | 2.73 | 1.73 | -0.454 | 0.0173
TCTAGTTGGTCACGGAGTTCACACACGACGGGTA | 2.4 | 2.92 | 1.45 | 0.822 | 1.92 | 4.53 | 3.62 | 2.15 | 0.649 | 2.87 | 3.11 | 2.99 | 2.63 | 1.79 | 2.81 | 1.66 | 0.539 | 5.75
GCTAGGTGGTCAGTAAAAGGTCACACACCGGTCG | 0.659 | 2.52 | 0.634 | 0.226 | 4.93 | 5.02 | 1.22 | 5.97 | 2.31 | 4.34 | 5.21 | 6.23 | 5.47 | 0.0546 | 5.57 | 3.55 | 1.73 | 2.03
ATCTCTAGGTAAAAGTTCAGCGAATCCCGAGGAT | 2.55 | 4.3 | 1.19 | 1.67 | 2.4 | 2.46 | 1.54 | 2.48 | 0.715 | 2.93 | 2.76 | 2.88 | 3.02 | 0.792 | 2.62 | 1.58 | 0.0924 | 1.07
GCTGCTAGGTCAGGTTGGTCAGCTTACGGGTACG | 2.99 | 1.96 | -0.781 | -0.52 | 0.591 | 0.193 | -0.264 | 0.655 | -0.341 | 3.31 | 2.84 | 2.41 | 3.46 | 0.504 | 0.756 | 1.8 | 0.808 | 0.197
ACGAGCAGGCCAAGGGTCACTCAAGATTAGTCCG | 0.294 | 2.7 | -0.273 | -0.61 | 1.76 | 3.15 | -0.226 | 4.01 | 0.319 | 3.69 | 3.96 | 4.21 | 4 | 0.0917 | 4.07 | 2.69 | 0.262 | 0.916
